NPR1 activator: GC-A stimulated cGMP production enhancers – HEK293 GC-A cells, cGMP TR-FRET, EC30 ANP, primary screen. Atrial natriuretic peptide receptor 1 (Homo sapiens), P16066. 0% at EC30 ANP, 100% saturating ANP. activation, % at 10 µM. 370,000 compounds, 0.14% hits; in the data active = activation above about 40%
Target sequence (P16066 whole entry, looked up): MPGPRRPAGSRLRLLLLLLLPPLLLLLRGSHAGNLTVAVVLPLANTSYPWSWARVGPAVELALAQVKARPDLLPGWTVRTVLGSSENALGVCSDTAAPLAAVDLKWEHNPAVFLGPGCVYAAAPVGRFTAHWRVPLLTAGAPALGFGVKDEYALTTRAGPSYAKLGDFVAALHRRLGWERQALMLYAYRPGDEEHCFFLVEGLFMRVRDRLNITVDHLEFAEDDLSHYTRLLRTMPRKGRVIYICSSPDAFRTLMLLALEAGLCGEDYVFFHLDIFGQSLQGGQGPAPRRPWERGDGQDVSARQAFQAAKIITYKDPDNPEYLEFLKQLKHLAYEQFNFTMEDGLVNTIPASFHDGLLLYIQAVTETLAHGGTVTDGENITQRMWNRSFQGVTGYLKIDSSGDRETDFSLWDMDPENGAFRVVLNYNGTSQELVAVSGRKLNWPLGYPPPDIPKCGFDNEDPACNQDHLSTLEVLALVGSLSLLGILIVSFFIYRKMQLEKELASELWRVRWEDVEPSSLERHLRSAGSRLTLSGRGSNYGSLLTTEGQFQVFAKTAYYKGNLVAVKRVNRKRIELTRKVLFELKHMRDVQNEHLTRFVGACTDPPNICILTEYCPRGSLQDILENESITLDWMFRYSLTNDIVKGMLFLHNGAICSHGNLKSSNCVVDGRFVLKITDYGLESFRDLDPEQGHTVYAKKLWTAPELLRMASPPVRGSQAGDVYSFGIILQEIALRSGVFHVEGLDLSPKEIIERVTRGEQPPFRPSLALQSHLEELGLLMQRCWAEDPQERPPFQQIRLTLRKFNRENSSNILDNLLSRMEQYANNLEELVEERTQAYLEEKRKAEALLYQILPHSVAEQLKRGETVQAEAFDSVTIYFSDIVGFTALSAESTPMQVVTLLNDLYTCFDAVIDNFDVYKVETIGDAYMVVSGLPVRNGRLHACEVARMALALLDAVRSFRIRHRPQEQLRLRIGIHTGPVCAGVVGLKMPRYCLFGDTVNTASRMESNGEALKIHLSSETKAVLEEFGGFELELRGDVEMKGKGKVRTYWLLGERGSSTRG
NPR2 activator: human GC-B receptor activators, primary screen, HEK293 GC-B cells, cGMP TR-FRET, EC30 CNP; Atrial natriuretic peptide receptor 2 (Homo sapiens), P20594; 0% at EC30 CNP, 100% saturating CNP; 370,000 compounds, 0.11% hits; AID 1920062, 2024; activation, % at 10 µM;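 active = activation at 10 µM reaching about 35% in either raw or pattern-adjusted values, limit read from the data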
Granule exo inh: LAMP-1 surface exposure blockers, TALL-104 cells – cell-based, flow cytometry, MLPCN library, primary screen | TALL-104 LAMP-1 surface exposure; cells stimulated with thapsigargin and PMA | inhibition, % at 10 µM | 360,000 compounds, 0.66% hits | AID 651702, 2012;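 active = inhibition above about 55%, limit read from the data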
Myeloid diff 2: induction of myeloid progenitor differentiation, primary screen, cell-based, flow cytometry, MLPCN library. ER-HoxA9 myeloid progenitors, lysozyme-GFP differentiation. calls only at 10 µM. 360,000 compounds, 1% hits;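 active = normalized GFP-positive differentiation at or above the plate's own cutoff, the solvent-only control mean plus 3 SD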;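 also: cells exposed to compound for four days before flow analysis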
Numbers without * were called inactive; i = inactive; . = not tested or not shown; + = active, no number. Shown are actives, neighbours in structure and some others; about 1.8% of the full set was active somewhere.

SMILES	NPR1 activator	NPR2 activator	Granule exo inh	Myeloid diff 2
CCCC(=O)N(Cc1cc2cc(OC)ccc2[nH]c1=O)c1ccccc1OC	-13	-17	-8	i
N/C(=N\OC(=O)c1ccccc1Cl)c1cccc([N+](=O)[O-])c1	0	-4	-8	i
CC1CN(C(=O)CCC(=O)NCCCN2CCN(Cc3ccccc3)CC2)c2cc(Cl)ccc2O1 (centres undefined)	-22	-14	8	i
COC(=O)[C@]12C[C@H](CC(=O)N3CCOCC3)C(=O)N(Cc3ccco3)C1=C[C@H](COCc1ccccc1)O[C@@H]2C	-3	10	.	.
CN1C(c2ccccc2)CC(C)(O)CC1c1ccccc1 (centres undefined)	-2	-3	.	.
O=C1/C(=C\c2cc(Cl)c(O)c(Cl)c2)SC(=S)N1Cc1ccccc1	6	1	-6	+
COc1ccc(C(=O)Nc2nnc(Cc3cccs3)s2)cc1OC	15	-1	6	+
CS(=O)(=O)N1N=C(c2ccc(Br)cc2)CC1c1ccc2c(c1)OCO2 (centres undefined)	.	.	4	+
COc1cccc(COC(=O)CSCC(=O)Nc2ccc(C)cc2)c1OC	-3	-1	0	i
Cc1ccc(Nc2nc(N)nc(CCl)n2)cc1	7	0	51	i
COc1cccc(C2NC(=O)NC(C)=C2C(=O)Nc2ccc(C)cc2)c1OC (centres undefined)	6	-1	-4	+
Cc1ccc(CS(=O)(=O)c2ccc(C(=O)N3CCN(c4ccccn4)CC3)cc2[N+](=O)[O-])cc1	-2	2	0	+
COc1ccc(-c2cc(C)no2)cc1S(=O)(=O)N1CCOc2ccc(C)cc21	-5	7	-3	i
COCCN1C(=O)/C(=C/c2ccc(N3CCCC3)cc2C)SC1=S	-2	-4	8	+
C/C(=N\NC(=S)NCCc1ccccc1)c1ccc(Cl)cc1Cl	1	6	88*	i
CC1=NNC(=O)/C1=C\c1cn(-c2ccccc2)nc1-c1ccc(F)cc1	.	.	66*	.
Cn1cc(/C=N/n2cnc3sc4c(c3c2=O)CCCC4)c2ccccc21	-4	-2	4	i
O=C(NCc1cc(C(F)(F)F)ccc1Cl)c1cccc2c1C(=O)c1ccc(N3CCOCC3)cc1S2(=O)=O	-1	3	-13	+
C=C(C)Cn1c(SCC(=O)N/N=C(\C)c2ccc([N+](=O)[O-])cc2)nnc1-c1ccc(Br)cc1	-11	-10	.	.
COc1cc(NC(=O)c2nccnc2N)cc(C(=O)Nc2cccc(C(F)(F)F)c2)c1	0	8	3	i
Brc1ccccc1Cn1c(-c2cscn2)nc2ccccc21	36	39*	-4	i
Fc1ccc(Cn2ccc3ccc(-c4ccc5ccn(Cc6ccc(F)cc6)c5c4)cc32)cc1	2	3	.	.
O=C(NC1CCCCC1)C(c1cc2ccccc2o1)N1CCOCC1 (centres undefined)	-3	-4	1	i
CC(=O)C1C(c2ccc(OC(F)F)cc2)NC(=O)NC1(O)C(F)(F)F (centres undefined)	1	7	2	i
COc1ccc2[nH]c(C)c(CCN(Cc3cccs3)C(=S)Nc3ccccc3)c2c1	-2	2	7	i
SMILES	NPR1 activator	NPR2 activator	Granule exo inh	Myeloid diff 2
COc1ccc(Nc2nc(-c3c[nH]c4ccccc34)cs2)cc1	3	-2	-1	+
COc1ccc2c(Cl)c(C(=O)N/N=C/c3ccc4c(c3)OCO4)sc2c1	-3	-6	-3	i
Cc1sc2nc3c4ccccc4c(NCc4ccco4)nn3c(=O)c2c1C	4	0	0	+
Cc1cc(C)c(C#N)c(SCCS(=O)(=O)c2ccc(C(C)(C)C)cc2)n1	3	3	0	+
O=C(O)c1ccc(CSc2nc3ccccc3c(=O)n2-c2ccccc2)cc1	0	-4	14	i
CC(C)(C)C(C(=O)NCc1ccccc1)N1CCN(C(=O)C2CCCO2)CC1 (centres undefined)	3	9	10	i
Cc1oc(-c2ccc(Cl)cc2)cc1C(=O)NC1CCN(Cc2ccccc2)CC1	-2	-1	80*	i
CCOC(=O)c1c(C)[nH]c(C)c1S(=O)(=O)NCCc1sccc1C	-5	4	-6	+
CCOC(=O)C1=C(COC(=O)Cc2c(F)cccc2Cl)NC(=O)NC1C (centres undefined)	29	36*	2	i
CC1CCCCC1NC(=O)CCCCn1c(=O)[nH]c2ccsc2c1=O (centres undefined)	-3	-7	-3	+
Cn1c(=O)c2[nH]c(SCC(=O)NCCc3ccc(F)cc3)nc2n(C)c1=O	-2	6	.	.
Nc1nonc1-n1nnc(C(=O)N/N=C/c2cccnc2)c1CSc1ccccc1	0	6	5	i
CC(C)C[C@H]1COc2cccc(F)c2S(=O)(=O)N1Cc1cn(Cc2ccc(F)cc2)nn1	-1	0	.	.
COC(=O)c1c(C)[nH]c(C=O)c1-c1ccccc1	-3	1	15	i
Cc1cccc(NC(=S)Nc2cccc(C)n2)n1	-4	4	73*	i
c1cc2ccn(CC3CC3)c2cc1-c1ccc2ccn(CC3CC3)c2c1	0	38*	.	.
CCN(CC(=O)Nc1ccccc1C(F)(F)F)C(=O)c1ccc2c(=O)n3c(nc2c1)CCC3	1	4	-5	+
CCN(CC)c1ccc(C(=O)NN)cc1	0	-3	1	+
COc1ccc(NC(=O)CSc2nnc(C)c3ccccc23)cc1	1	-2	-2	i
COc1ccc(C2CC(C(F)(F)F)n3nc(CO)c(Cl)c3N2)cc1OC (centres undefined)	3	5	-2	i
CSCCC(NS(=O)(=O)c1ccc2ccccc2c1)C(=O)OCC(=O)c1ccc(C(C)C)cc1 (centres undefined)	-3	5	10	+
Cc1onc(-c2ccccc2)c1C(=O)NC(=S)NNC(=O)c1ccccc1O	1	2	3	+
CCN1C(=O)[C@@H]2Cc3c([nH]c4ccccc34)C(c3cc(OC)c(OC)c(OC)c3)N2C1=S (some centres undefined)	-3	1	-3	+
Cc1cc(/C=C2\SC(=S)N(Cc3ccco3)C2=O)c(C)n1-c1ccccc1	-2	3	4	+
CC(=O)Nc1ccc(NC(=O)c2ccc(S(=O)(=O)N(C)c3ccccc3)cc2)cc1	-1	0	0	i
CCNC(=S)N/N=C/c1cn(Cc2ccc(F)cc2)c2ccccc12	35	42*	-1	i
CCCCC#CC(CC)NCc1ccc(OC)cc1OC (centres undefined)	-19	-23	.	.
NC(CCC(=O)NC(CS)C(=O)NCC(=O)O)C(=O)O (centres undefined)	5	-1	-3	+

Bioassay records as filed in PubChem.
